“And” between values parts separate entries of the source, which are not always exact repeats. Equal values may be shown once. About 16,000 (7.3%) of roughly 220,000 compounds were called active. Another 25% or so got no clear call; they are omitted. What follows is part of a selection rich in actives, with near analogues and random picks from the rest. Unmarked numbers belong to inactive results. Calls come from the whole dose curve; as a rule, active = well fitted inhibition curve with a large enough effect (not every such curve was filed as active); inconclusive = small, poorly fitted or top-dose-only effect, or another doubt; inactive = no such curve, though single readings can be large or run the other way.
Molecular target: Aldehyde dehydrogenase 1A1 (Homo sapiens) (UniProt P00352)
Assay: qHTS Assay for Inhibitors of Aldehyde Dehydrogenase 1 (ALDH1A1);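 for activity, negative = inhibition: plate controls were no enzyme wells and a reference inhibitor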
Conditions: Purified ALDH1A1, NADH fluorescence, propionaldehyde substrate; series mostly up to 75.3 µM; activity, negative = inhibition: at the top concentration
Potency is the fitted concentration of half-maximal effect.

Sequence of Aldehyde dehydrogenase 1A1 (Homo sapiens) (P00352 whole entry, looked up): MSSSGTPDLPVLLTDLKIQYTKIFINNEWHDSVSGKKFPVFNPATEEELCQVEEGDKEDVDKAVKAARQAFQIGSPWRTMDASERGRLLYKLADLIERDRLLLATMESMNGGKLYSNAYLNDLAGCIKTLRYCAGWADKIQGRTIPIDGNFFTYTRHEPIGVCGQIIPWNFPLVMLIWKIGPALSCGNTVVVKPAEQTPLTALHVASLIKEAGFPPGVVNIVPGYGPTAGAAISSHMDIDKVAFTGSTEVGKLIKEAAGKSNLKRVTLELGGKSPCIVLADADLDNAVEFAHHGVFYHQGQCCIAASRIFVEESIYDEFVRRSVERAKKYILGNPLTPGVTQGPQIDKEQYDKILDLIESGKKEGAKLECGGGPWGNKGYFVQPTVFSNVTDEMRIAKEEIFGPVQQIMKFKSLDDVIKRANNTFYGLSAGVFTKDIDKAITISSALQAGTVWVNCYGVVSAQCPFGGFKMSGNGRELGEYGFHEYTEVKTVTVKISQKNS

`COc1cc(SC#N)ccc1N=Cc1c(C)[nH]n(-c2ccc(C)cc2)c1=O` was tested. Which Potency did it give?
The Potency was 0.631 µM (active).

With `O=C(c1ccccc1Cl)N(Cc1ccccc1F)N1C(=O)CCCC1=O` as the compound, how does the “activity, negative = inhibition” value read?
Its value is 7.83%.

With `CCOC(=O)C1=C(O)CSC1=Nc1cccc(Cl)c1` as the compound, how does the “activity, negative = inhibition” value read?
The value was 3.32%.

With `Cc1ccccc1-n1cc(CNC(=O)CC2C(=O)NCCN2C/C=C/c2ccccc2)cn1` (stereo not given) as the compound, how does the “activity, negative = inhibition” value read?
Its value is 7.17%.

`O=C(N/N=C\c1ccc(Br)cc1)c1ccc(Cn2cccn2)o1` was tested. Which “activity, negative = inhibition” value did it give?
Its value is 1.46%.

Which “activity, negative = inhibition” value does the source give for `O=C(O)C1CC=CCC1C(=O)Nc1ccccc1C(=O)N1CCN(c2ccccc2)CC1` (stereo not given) here?
The value was 3.98%.

How did the “activity, negative = inhibition” value turn out when `O=C(c1cccc(S(=O)(=O)N2CCCC2)c1)N(Cc1ccco1)C1CCS(=O)(=O)C1` (stereo not given) was run?
Its value is -11%.

How did the “activity, negative = inhibition” value turn out when `O=C(Nc1cccc(C(F)(F)F)c1)c1ccc(N2CCNCC2)c([N+](=O)[O-])c1` was run?
Its value is -4.94%.

Which Potency does the source give for `O=C(O)/C=C\C(=O)Nc1ccc(OCc2ccccc2)cc1` here?
Its Potency is 25.1 µM (active).

Which “activity, negative = inhibition” value does the source give for `COC(=O)c1cc2n(n1)CCCNC2=O` here?
The value was -1.44%.

For `Cc1ccc(Cc2cnc(NC(=O)/C(C#N)=C/c3ccc(-c4cccc([N+](=O)[O-])c4)o3)s2)cc1`, which “activity, negative = inhibition” value is on record?
The value was 0.468%.

With `CCOc1cc(/C=C(/C#N)c2ccc(Cl)cc2)cc(Cl)c1OCC(=O)O` as the compound, how does the “activity, negative = inhibition” value read?
The value was -0.694%.

Which “activity, negative = inhibition” value does the source give for `Cc1cccc(NC(=S)Nc2ccc(Br)cc2)c1` here?
Its value is -3.49%.

For `Oc1cc2c(cc1O)CN(C(=S)NCCc1ccc(Cl)cc1)CCC2`, which Potency is on record?
The Potency was 15.8 µM (active) and 20 µM (active).

How did the Potency turn out when `CCOC(=O)N1CCN(CC(=O)c2c(C)[nH]c3ccccc23)CC1` was run?
The Potency was 11.2 µM (active).

With `O=C(Nc1ccccc1Cl)/C(Cl)=C(\Cl)S(=O)c1ccccc1` (stereo not given) as the compound, how does the Potency read?
The Potency was 10 µM (active).

With `CC1(C)C(C=C(Cl)Cl)C1C(=O)N(Cc1ccc(Cl)cc1)C1CCS(=O)(=O)C1` (stereo not given) as the compound, how does the “activity, negative = inhibition” value read?
Its value is -1.61%.

Which Potency does the source give for `Oc1ccc(-c2onc3ccc(Cl)cc23)cc1` here?
Its Potency is 11.2 µM (active).

How did the “activity, negative = inhibition” value turn out when `COc1ccccc1CC(=O)Nc1ccc([N+](=O)[O-])cc1OC` was run?
Its value is -4.92%.

With `O=C(COC(=O)CCCNC(=O)c1ccc(Cl)cc1)Nc1cc(Cl)ccc1Cl` as the compound, how does the “activity, negative = inhibition” value read?
Its value is 11.4%.

With `COc1ccccc1N1CCN(/N=C\C(Br)=C\c2ccccc2)CC1` as the compound, how does the Potency read?
The Potency was 5.62 µM (active).

For `O=C(C1=C[C@H](c2coc3ccccc3c2=O)C[C@H](OCc2ccc(CO)cc2)O1)N1CCN(Cc2ccccc2)CC1`, which “activity, negative = inhibition” value is on record?
Its value is -12.4%.

With `CCOC(=O)C1CCN(C(=O)Nc2ccc(Cl)cc2)CC1` as the compound, how does the “activity, negative = inhibition” value read?
The value was 8.47%.

Which “activity, negative = inhibition” value does the source give for `CSc1ccc(CN(C)CC(=O)NCc2ccc(F)cc2)cc1` here?
Its value is -7.51%.

For `Cc1cc([N+](=O)[O-])c(N2CCC[C@@H]2C(=O)O)c([N+](=O)[O-])c1`, which “activity, negative = inhibition” value is on record?
The value was 3.99%.

For `Cn1c(N)cc(-c2ccc(F)cc2)c(C#N)c1=O`, which “activity, negative = inhibition” value is on record?
Its value is -6.05%.

For `COc1ccccc1CN(C)c1nnnn1-c1ccccc1`, which “activity, negative = inhibition” value is on record?
Its value is 2.59%.

How did the activity, negative = inhibition turn out when `COC(=O)C1=C(C(=O)OC)[C@@H]2N(C)c3ccccc3[C@@]23C[C@@H](C(=O)OC)N(C(C)=O)C3=N1` was run?
Its activity, negative = inhibition is 3.72% [at 13.5 µM].

For `Cc1ccccc1-c1nnc(SCC(=O)NCc2ccc3c(c2)OCO3)n1C`, which “activity, negative = inhibition” value is on record?
Its value is -4.71%.

How did the “activity, negative = inhibition” value turn out when `O=C(CSc1ccc([N+](=O)[O-])cn1)Nc1ccc(N2CCOCC2)cc1` was run?
The value was -1.5%.

With `CC1(C)CC(=O)C(C2c3ccccc3S(=O)(=O)c3ccccc32)C(=O)C1` as the compound, how does the “activity, negative = inhibition” value read?
The value was 0.149%.

With `Cc1cc(/C=N/NC(N)=O)c(C)n1C1CCCCC1` as the compound, how does the “activity, negative = inhibition” value read?
Its value is -3.75%.

Which “activity, negative = inhibition” value does the source give for `COc1ccc(NS(=O)(=O)c2ccc(NC(=S)NC(=O)/C=C/c3ccc(C)cc3)cc2)nn1` here?
The value was -5.99%.

`Cn1c(CCCOc2ccc(Cl)cc2Cl)n[nH]c1=S` was tested. Which “activity, negative = inhibition” value did it give?
Its value is 9.75%.

For `C=CCNC(=S)NNC(=O)c1cc(Cl)ccc1OC`, which “activity, negative = inhibition” value is on record?
The value was 8.59%.

For `O=C(O)c1ccc(NS(=O)(=O)c2ccc3c(c2)C(=O)c2cc(S(=O)(=O)Nc4ccc(C(=O)O)cc4)ccc2-3)cc1`, which “activity, negative = inhibition” value is on record?
Its value is -1.43%.

How did the Potency turn out when `CCOC(=O)c1ccc(N2C(=O)CC(N3CCN(C(=O)c4ccccc4)CC3)C2=O)cc1` (stereo not given) was run?
The Potency was 3.55 µM (active).

`COc1ccc(C(=O)N/N=c2\oc3ccccc3cc2C(N)=O)cc1` was tested. Which “activity, negative = inhibition” value did it give?
Its value is -1.79%.

With `O=C(O)C1CCN(C(=O)c2cc(F)cc3c2OCOC3)CC1` as the compound, how does the “activity, negative = inhibition” value read?
Its value is -4.59%.

With `COc1cccc(OC)c1CN(C)C(=O)c1cnccc1C(F)(F)F` as the compound, how does the “activity, negative = inhibition” value read?
The value was 1.98%.

Which “activity, negative = inhibition” value does the source give for `COc1cc2c(cc1OC)CC1(CCCCC1)N=C2` here?
The value was 7.1%.

For `CC1CCCN(C(=O)Cn2c(=O)oc3ccccc32)C1` (stereo not given), which “activity, negative = inhibition” value is on record?
Its value is 0.199%.

With `CCOC(=O)CCNC(=O)N1CCCC(C(=O)c2ccccc2SC)C1` (stereo not given) as the compound, how does the “activity, negative = inhibition” value read?
The value was 5.76%.

With `COc1ccc(C(=O)Nc2cccc(S(C)(=O)=O)c2)cc1` as the compound, how does the “activity, negative = inhibition” value read?
The value was -3.62%.

With `CC(C)(C)NC(=O)c1ccc(Cn2cc(C(F)(F)F)ccc2=O)cc1` as the compound, how does the “activity, negative = inhibition” value read?
Its value is 1.97%.

Which “activity, negative = inhibition” value does the source give for `CCCN(CCC)CCCNC(=O)CNC(=O)c1nn(-c2ccc(OC)cc2)c(=O)c2ccccc12` here?
Its value is -5.06%.

With `O=[N+]([O-])c1ccc(Sc2n[nH]c(-c3ccco3)n2)nc1` as the compound, how does the “activity, negative = inhibition” value read?
The value was 5.62%.

For `COc1ccc(-c2ccc(CNCCCN3CCOCC3)o2)cc1Cl`, which “activity, negative = inhibition” value is on record?
Its value is 6.17%.

For `O=C(CCN1C(=O)c2ccccc2C1=O)Nc1cccc(F)c1`, which “activity, negative = inhibition” value is on record?
The value was 6.38%.

How did the Potency turn out when `O=C(O)/C=C/C(=O)Nc1ccc(F)cc1F` was run?
Its Potency is 25.1 µM (active).

With `CCOC(=O)c1sc(=S)n(-c2cccc(OC)c2)c1N` as the compound, how does the Potency read?
Its Potency is 22.4 µM (active).

`CC1CCN(CCC(=O)Nc2ccccc2)CC1` was tested. Which “activity, negative = inhibition” value did it give?
The value was 5.39%.

`COc1cccc(-n2c(SCC(=O)NC3CCCCC3)nc3n[nH]c(C)c3c2=N)c1` was tested. Which Potency did it give?
The Potency was 20 µM (active).

For `O=C(CCCOc1ccc(Cl)cc1Cl)NNC(=O)C1CCC1`, which “activity, negative = inhibition” value is on record?
The value was 1.22%.

Which Potency does the source give for `Cc1ccc(Oc2ccc3c(c2)C(=O)N(c2cccc4cccnc24)C3=O)cc1` here?
The Potency was 11.2 µM (active).

Source: PubChem BioAssay AID1030 (National Center for Advancing Translational Sciences (NCATS), 2008)
